Records with an inconclusive call do not appear. Values without a mark were called inactive. Activity calls are given as the source filed them. Calls come from the whole dose curve; as a rule, active = well fitted activation curve with a large enough effect in the repeat runs; inconclusive = weak or mixed curves; inactive = flat fitted curve, though single readings scatter.
% is set by controls: 0 for no effect and ±100 for the full control effect; potency is the fitted concentration of half-maximal effect.

This test can be described thus: A CellTox Green Cytotoxicity Assay to monitor cytotoxicity in HepG2 cells - 8 hour (AID 1224890). Note: nearly all actives have a fitted effect of over 45% in size. The following applies: CellTox Green fluorescence; series mostly up to 76.8 µM; cytotoxicity increase: at the top concentration. An excerpt:
National Center for Advancing Translational Sciences [NCATS]
NIH Chemical Genomics Center [NCGC]
U.S. Environmental Protection Agency [EPA]
National Institutes of Environmental Health Sciences [NIEHS]
National Toxicology Program [NTP]
Cell-based models are critical for drug discovery. Determining the natural cytotoxic effects resulting from test compounds is an essential research activity. A CellTox Green Cytotoxicity Assay to monitor cytotoxicity in real time of continues cell culture during 40 hours of the compound treatment was used to screen Tox21 10K library compounds in HepG2 cells. CellTox Green Cytotoxicity Assay is a nonlytic, homogeneous, biofluorescent method to measure cytotoxicity in cell culture after experimental manipulation. The assay system uses a proprietary asymmetric cyanine dye that is excluded from viable cells but preferentially stains the dead cell's DNA. […] Viable cells produce no appreciable increases in fluorescence. Therefore, the fluorescence signal produced by the binding interaction with dead cell DNA is proportional to cytotoxicity.
The mixture of HepG2 cell suspension and reagents were dispensed at 600cells/6 ul/well in 1536-well tissue culture treated black solid bottom plates using a Multidrop dispenser. After the assay plates were incubated at a 37 C/5% CO2 incubator for 5 hours, 23 nL of compounds dissolved in DMSO, positive and negative controls was transferred to the assay plate by a pintool work station. The plates were incubated at 37 C for 40 hours. The fluorescence intensity were measured at 0h, 8h, 16h, 24h, 32h and 40h time points using ViewLux plate reader during compound treatment.
Regarding `O=C(Cl)c1ccc([N+](=O)[O-])cc1`, the “cytotoxicity increase” value was 1.23%.

Take `CC(C)(C)c1cc(O)c(C(C)(C)C)cc1O`: the “cytotoxicity increase” value is 0.306%.

As to `CN(C)CCCOc1nn(Cc2ccccc2)c2ccccc12`, the “cytotoxicity increase” value was 2.47% [at 35.3 µM].

In the case of `CCCCc1cc2ccccc2c(OCCN(C)C)n1`, the “cytotoxicity increase” value is 0.105% [at 35.3 µM].

Take `COCCO`: the “cytotoxicity increase” value was -6.03%.

Consider `Nc1cnn([C@@H]2O[C@H](CO)[C@@H](O)[C@H]2O)c(=O)n1`, for which the “cytotoxicity increase” value was -1.36%.

With `Cc1nc2ccccc2n1Cc1ccc(Cl)cc1`, the “cytotoxicity increase” value was 3.82% [at 35.3 µM].

Consider `O=C1CCCCCO1`, for which the “cytotoxicity increase” value was -2.18%.

Consider `CCCCCCCCCC(=O)OCC`, for which the “cytotoxicity increase” value was -4.58%.

Take `CC(C(=O)O)c1ccc(C(=O)c2ccccc2)s1` (stereo not given): the “cytotoxicity increase” value was 3.4% [at 35.3 µM].

In the case of `CC(C)=CCCC(C)CC=O` (stereo not given), the “cytotoxicity increase” value is -0.366%.

`O=C(Cl)c1c(Cl)cccc1Cl`: the “cytotoxicity increase” value was -10.9%.

In the case of `CCCCCC/C=C/C=O`, the “cytotoxicity increase” value was -3.22%.

Consider `CC(C)CC=O`, for which the “cytotoxicity increase” value was -4.25%.

Take `COC(=O)CSc1cc(N=c2sc(=O)n3n2CCCC3)c(F)cc1Cl`: the “cytotoxicity increase” value was -8.86%.

As for `Oc1ccc2c(c1)OCO2`, the “cytotoxicity increase” value was -1.3%.

As for `C#CCOC(=O)[C@@H](C)Oc1ccc(Oc2ncc(Cl)cc2F)cc1`, the “cytotoxicity increase” value was 2.79%.

Consider `CCCCC(CC)(CO)CO`, for which the “cytotoxicity increase” value was -3%.

For `CCCCOCCOCCOCCOCCO`, the “cytotoxicity increase” value was -4.31%.

For the molecule `O=C(O)COC(=O)Cc1ccccc1Nc1c(Cl)cccc1Cl`, the “cytotoxicity increase” value was -3.74% [at 35.3 µM].

Consider `N#CCc1cccc(C(F)(F)F)c1`, for which the “cytotoxicity increase” value is 0.178%.

On to `C[C@H](CCC(=O)O)[C@H]1CC[C@H]2[C@@H]3[C@H](O)C[C@@H]4C[C@H](O)CC[C@]4(C)[C@H]3CC[C@]12C`, for which the “cytotoxicity increase” value is 1.84%.

Turning to `Cc1cc(NC(=O)C(=O)O)cc(C)c1Oc1ccc(O)c2c1CCC2`, the “cytotoxicity increase” value was -13.4%.

`CC(C)(C)c1cc(CCC(=O)OCC(COC(=O)CCc2cc(C(C)(C)C)c(O)c(C(C)(C)C)c2)(COC(=O)CCc2cc(C(C)(C)C)c(O)c(C(C)(C)C)c2)COC(=O)CCc2cc(C(C)(C)C)c(O)c(C(C)(C)C)c2)cc(C(C)(C)C)c1O`: the “cytotoxicity increase” value is -4.76% [at 35.3 µM].

Consider `CC(=O)[C@@]1(O)CC[C@H]2[C@@H]3C[C@H](C)C4=CC(=O)CC[C@]4(C)[C@H]3CC[C@@]21C`, for which the “cytotoxicity increase” value is 2.05% [at 35.3 µM].

`CCOC(=S)SSC(=S)OCC`: the “cytotoxicity increase” value was -1.11%.

`O=S(=O)(O)c1ccc(O)c2ncccc12`: the “cytotoxicity increase” value is -9.27%.

For `C=CC(=O)OCCOC(=O)CCC(=O)O`, the “cytotoxicity increase” value is -12.1%.

Turning to `COCCOCCOCCOCCOC`, the “cytotoxicity increase” value is -1.41%.

As to `O=C(Nc1ccccc1)OCC(CN1CCCCC1)OC(=O)Nc1ccccc1` (stereo not given), the “cytotoxicity increase” value was -1.46% [at 35.3 µM].

In the case of `N=C(N=C(N)N)N1CCOCC1`, the “cytotoxicity increase” value is -2.22% [at 35.3 µM].

Turning to `Cl/C(=C\n1cncn1)c1ccc(Cl)cc1Cl`, the “cytotoxicity increase” value is 3.36% [at 35.3 µM].

As to `CCN1CCC[C@H]1CNC(=O)c1c(OC)ccc(Br)c1OC`, the “cytotoxicity increase” value is -17% [at 35.3 µM].

With `N#CCCNCCC#N`, the “cytotoxicity increase” value is 0.109%.

On to `CC(=O)NCCCS(=O)(=O)O`, for which the Potency is 18.9 µM (active).

With `Nc1nc(N)c(-c2ccccc2)s1`, the “cytotoxicity increase” value is -4.36% [at 35.3 µM].

Consider `CCOc1nc2cccc(C(=O)O)c2n1Cc1ccc(-c2ccccc2-c2nn[nH]n2)cc1`, for which the “cytotoxicity increase” value was -6.76% [at 35.3 µM].

For `CC(C)(C)C(=O)OCOP(=O)(COCCn1cnc2c(N)ncnc21)OCOC(=O)C(C)(C)C`, the “cytotoxicity increase” value was -10.5% [at 35.3 µM].

For `Cn1c(NCCN(CCO)CCCc2ccc([N+](=O)[O-])cc2)cc(=O)n(C)c1=O`, the “cytotoxicity increase” value is -1.03% [at 35.3 µM].

As to `O=C(C(=O)c1ccc(Br)cc1)c1ccc(Br)cc1`, the cytotoxicity increase was -4.98% [at 15.8 µM].

The values are drawn from PubChem BioAssay (Tox21).
